# The list is not random: actives were taken first. Their share in the collection is about 1.9%.
# Measles CPE: compounds protecting cells from measles virus cytopathic effect, primary screen, measles RdRp inhibitor project, single point, MLSMR library, absorbance; Measles virus-infected cells, CPE protection; protection (pct of control), % at 4 µM; hit rate 1.5% among 140,000; AID 841, 2007; in the data active = protection mostly above about 24%, no sharp cut-off; inactive = mostly below about 26%
# sEH act: soluble epoxide hydrolase activators, primary screen, biochemical, human sEH; activation, % at 2 µM; purified human sEH enzymatic activity, activator screen; hit rate 0.04% among 91,000; in the data active = activation above about 37%
# Target sequence (P34913 whole entry, looked up): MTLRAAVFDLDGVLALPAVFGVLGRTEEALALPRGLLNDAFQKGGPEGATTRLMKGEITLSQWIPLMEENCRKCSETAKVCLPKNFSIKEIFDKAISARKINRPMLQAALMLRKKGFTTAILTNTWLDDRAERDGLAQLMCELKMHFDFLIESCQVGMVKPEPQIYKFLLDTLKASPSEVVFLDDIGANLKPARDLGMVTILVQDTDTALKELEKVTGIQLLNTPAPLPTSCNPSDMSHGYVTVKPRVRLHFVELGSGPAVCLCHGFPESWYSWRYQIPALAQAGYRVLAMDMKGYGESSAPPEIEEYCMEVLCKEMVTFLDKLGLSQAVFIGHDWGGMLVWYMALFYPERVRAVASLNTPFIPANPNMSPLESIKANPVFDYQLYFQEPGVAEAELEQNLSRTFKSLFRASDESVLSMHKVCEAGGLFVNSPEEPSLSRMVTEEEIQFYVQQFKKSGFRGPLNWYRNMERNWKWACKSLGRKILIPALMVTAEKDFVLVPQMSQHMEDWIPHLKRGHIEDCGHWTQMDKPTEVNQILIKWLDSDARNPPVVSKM
# Calb biofilm kill: clotrimazole potentiators killing Candida biofilms, primary screen, with clotrimazole, Alamar Blue; AID 834, 2007; C. albicans biofilm + clotrimazole; inhibition, % at 6 µM; hit rate 0.14% among 85,000;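 active = inhibition above 20%; inactive = inhibition below 20%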;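 note: preformed 24 hr biofilms exposed to compound for 48 hr; 0% = biofilm without compound and 100% = blank killed by clotrimazole plus chlorhexidine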
# cytoskel mod: modifiers of F-actin cytoskeleton organization, primary screen, imaging, HUVEC, phalloidin staining, high-content imaging; HUVEC TNFa F-actin phalloidin imaging; inhibition, % at 2 µM; hit rate 0.18% among 91,000; AID 836, 2007;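 active = inhibition above the batch mean plus 3 SD and confirmed as a hit by visual image inspection, cut at about 30% in these data, passing the limit was not always enough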
# sEH inhibitor: soluble epoxide hydrolase inhibitors, primary screen, biochemical, human sEH | Bifunctional epoxide hydrolase 2 (Homo sapiens), P34913 | recombinant human sEH enzymatic activity assay | inhibition, % at 2 µM | hit rate 0.34% among 91,000; in the data active = inhibition above about 80%
# * = called active by the depositor; · = no result given.
SMILES,Measles CPE,sEH act,Calb biofilm kill,cytoskel mod,sEH inhibitor
COc1ccc(C/C(C)=N/NC(=S)Nc2ccc(C)c(C)c2)cc1,19.7*,·,·,·,·
CC(C)O/C(=N\S(=O)(=O)c1ccc(Cl)cc1)c1ccccc1,19.2,9.0,0.5,-1.5,-7.5
O=C(Nc1nccs1)C1CCCN(S(=O)(=O)c2cccnc2)C1 (stereo unspecified),10.6,6.9,9.2,3.7,-8.6
CCCCCn1c(CN2CCN(c3cc(Cl)ccc3C)CC2)nc2c1c(=O)[nH]c(=O)n2C,35.4,-4.6,8.3,17.0,2.5
COc1ccc(C)cc1S(=O)(=O)N(CC(=O)Nc1cccc([N+](=O)[O-])c1)c1ccc(C)c(C)c1,49.5*,·,·,·,·
O=C(CSc1nc(-c2ccccc2)cs1)N1CCN(C(=O)c2ccco2)CC1,17.9,·,·,·,·
COCCN1CCn2c(nc3cc(NC(=O)NC4CCCCC4)ccc32)C1,0.9,-75.9,6.3,-3.4,76.2
Cc1ccc(NC(=O)CSC2=C(C#N)C(c3ccco3)C3=C(CCCC3=O)N2)cc1 (stereo unspecified),7.0,·,-3.7,·,·
CC(=O)Oc1ccc(C(=O)Nc2ccccc2C(=O)NCC(C)C)cc1,54.0*,·,·,·,·
COc1ccc(CCN2C(=O)C3C4CC(C5C(C(=O)N/N=C\c6ccc(Cl)cc6)=NOC45)C3C2=O)cc1OC (stereo unspecified),2.5,-94.2,5.9,9.0,94.1*
Cc1cc2c(c(=O)o1)C(C13C=CC(CC1)C3)C(C#N)=C(N)O2 (stereo unspecified),31.3*,-0.2,4.5,4.8,-4.2
O=[N+]([O-])c1cccc(N/N=C/c2cccc3ccccc23)c1,7.8,·,·,·,·
COc1ccc(/C=C2/N=C(SC3CCOC3=O)N(c3cccc(OC)c3)C2=O)cc1 (stereo unspecified),12.0,·,·,·,·
O=C(COC(=O)c1n[nH]c2ccccc12)Nc1ccc(S(=O)(=O)N2CCCC2)cc1,70.6*,-29.7,6.4,-3.8,29.3
Cc1ccc(-c2cccc(C(=O)NCc3ccccc3)n2)c2ccccc12,6.8,·,·,·,·
CCOC(=O)/C=C/C(=O)N1CCc2ccccc21,24.9*,5.7,·,-14.4,-1.4
CCn1c(C(=O)N2CCC(C(=O)NCCCSC3CCCCC3)CC2)cc2sccc21,5.2,-95.9,13.4,24.4,95.9*
Cc1ccc(-n2c(C)cc(C(=O)COC(=O)C3=NNC(=O)CC3)c2C)cc1,29.2*,3.5,·,-12.3,-4.4
CCCC(NS(=O)(=O)c1ccc(Br)cc1)C(=O)O (stereo unspecified),5.6,·,3.2,-12.7,·
O=C(C(Cc1ccccc1)n1cccc1)N1CCCCCC1 (stereo unspecified),9.8,-5.0,20.6*,17.5,4.9
CCN1C(=O)c2ccccc2Sc2ccc(C(=O)NCCN3CCOCC3)cc21,15.1,·,7.3,·,·
Cc1cc(C)n2nc(C(=O)NCc3ccccc3)cc2n1,42.5*,·,7.9,-3.4,·
CCCCC(CC)CNC(=O)C1CCCN(S(=O)(=O)c2cnc[nH]2)C1 (stereo unspecified),10.1,-83.3,-2.6,4.9,83.3*
CNC(=O)c1ccccc1NC(=O)c1ccco1,21.4,-2.3,2.0,33.7*,4.6
COC(=O)c1sc(NC(=O)/C=C/c2ccc(C)o2)nc1C,2.2,·,·,·,·
SMILES,Measles CPE,sEH act,Calb biofilm kill,cytoskel mod,sEH inhibitor
COC(=O)c1cn(NC(=O)c2cccc(N(C)C)c2)c(=O)c2ccccc12,3.9,7.5,·,-9.5,-8.0
O=S(CC1CC1(Cl)Cl)CC1CC1(Cl)Cl (stereo unspecified),14.9,·,·,·,·
CCCCOc1ccc(C(=O)C(CN2CCOCC2)c2ccccc2)cc1 (stereo unspecified),40.5*,10.4,0.5,13.7,-4.6
Cc1cc(C)nc(SCc2nnc(SCC(=O)Nc3nccs3)n2Cc2ccco2)n1,40.7*,5.9,·,18.6,-6.7
COc1ccccc1-n1cnc2cc(NCc3cccs3)ccc21,8.8,-2.5,1.9,31.7*,4.7
COc1ccc(NC(=O)c2oc3ccccc3c2C)c(OC)c1,6.4,6.5,9.6,6.2,-3.9
CCn1c(SCC(=O)Nc2cc(C)on2)nnc1-c1ccccc1,33.5,0.3,6.8,37.1*,-0.4
O=C(Nc1cccnc1)c1c(F)c(F)c(F)c(F)c1F,2.7,-8.3,22.7*,24.0,9.6
COC(=O)c1ccc(C)c(NC(=O)c2c(-c3ccccc3)noc2C)c1,15.8,·,3.8,-15.2,·
COc1cccc2c(=O)n(CC(=O)Nc3ccc(F)cc3F)ccc12,4.3,6.2,-4.3,-5.1,-7.3
CCN(CC)S(=O)(=O)c1ccc(C(=O)OCn2nnc3ccccc3c2=O)cc1,0.5,-3.2,3.1,-2.5,1.2
S=C(Nc1ccc(Cl)cc1)N1CCCC1,38.8,·,·,·,·
O=C1COc2ccc(C(=O)c3ccccc3C(=O)NCc3ccco3)cc2N1,4.5,-7.0,1.4,1.3,8.7
Cc1ccc(-c2nc3ccccc3c(C(=O)NCc3cccs3)c2C)cc1,0.7,-13.3,·,-5.5,14.6
CCOC(=O)Nc1cc(C(=O)OC)ccc1C,32.6*,5.5,·,-10.6,-7.4
Cc1ccc(C)c2c3c([nH]c12)-c1nonc1CC3,74.3*,3.8,1.3,-0.7,-1.8
O=C(c1ccncc1)N(c1ccc2oc3c(c2c1)CCCC3)S(=O)(=O)c1ccc(F)cc1,3.9,·,·,·,·
Cc1ccc(-c2nnn(CC(=O)N3CCN(c4ccccc4)CC3)n2)o1,17.4,-8.2,1.5,6.7,7.0
O=C(CSc1nccn1Cc1ccccc1)NCc1ccccc1,7.5,-11.1,2.6,-7.6,9.5
CCCCc1c(O)nc(SCC(=O)N2CCOCC2)[nH]c1=O,31.4,1.5,9.8,-15.0,-1.5
O=c1c(Cl)c(NCc2ccc(F)cc2)cnn1C12CC3CC(CC(C3)C1)C2,35.9*,·,·,·,·
CCn1c(C(=O)NCc2cccnc2)cc2sc(Cl)cc21,11.1,3.0,·,2.5,-5.5
O=C(/C=C/c1ccc(Cl)cc1)NCc1ccco1,18.5*,·,·,·,·
Cc1ccc(NC(=O)COc2ccc(Br)cc2C)cc1,26.0*,·,·,·,·
CC(C)CCNC(=O)COc1ccc2c(c1)C(=O)CC(C)(C)O2,10.8,-11.9,5.3,·,9.9
SMILES,Measles CPE,sEH act,Calb biofilm kill,cytoskel mod,sEH inhibitor
COc1ccc([C@@H]2Sc3cc(OC)ccc3N(CCN(C(C)C)C(C)C)C(=O)[C@H]2OC(C)=O)cc1,47.6*,-4.0,4.4,-5.0,7.3
CCc1cccc(C)c1NC(=O)c1cc(C)oc1C,11.3,-18.6,-0.7,-17.7,19.8
COc1ccc(C(=O)Nc2ccc(/C(C)=N/NC(=O)c3ccccc3O)cc2)cc1OC,45.3*,·,·,·,·
C=CCNc1nc(N)c(C(=C(C#N)C#N)c2ccc(Br)cc2)s1,21.5,·,·,·,·
CC(=O)OCC(=O)NCC(=O)c1c[nH]c2ccccc12,4.2,·,·,·,·
O=C(Nc1ccccc1)N1CCn2c(nc3ccccc32)C1,47.8*,13.1,3.4,-18.4,-12.5
CCOC(CCNC(=O)c1cn(-c2cccc(C)n2)cn1)OCC,33.6*,-5.4,·,-3.0,3.5
c1ccc(-n2ncc3c(NCC4CCCO4)ncnc32)cc1 (stereo unspecified),2.3,·,7.3,·,·
CC(=O)Nc1cccc(NC(=O)CSc2nnc(Cc3cccn3C)n2CCc2ccccc2)c1,7.0,·,6.0,8.4,·
